Source: PubChem
Hits are enriched below; roughly 0.55% of the tested compounds scored in any of these assays.
ERG-DNA inh = qHTS for Small Molecule Inhibitors of the ERG Ets/DNA interaction. 370,000 compounds, 0.028% hits. Potency, µM (highest dose often 76.9 µM), without a hit: at the highest dose FP activity, negative = inhibition, actives largely listed as inhibitors. AID 624246, 2012. fluorescence polarization, His-ERG Ets domain / labelled DNA; active means well fitted inhibition curve with a large enough effect in the polarisation, with a control signal flat; inconclusive means small, poorly fitted or top-dose-only effect, or effect the other way, or a change in a side signal; inactive means no such curve, though single readings can be large or run the other way; the % refers to the polarisation;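 further: polarization taken with two DNA probes labelled with fluorescein and Texas red; % of control where 0% means no effect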
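His-tagged ERG Ets domain (1 uM in the protein solution; 300mM KCl, 50mM Tris-HCl, 1mM EDTA, 1mM DTT, pH 7.5) received compound, then a probe mix of 5 nM fluorescein-DNA and 100nM Texas-615-DNA. Fluorescence polarization was read for both dyes.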
Tb PFK block = qHTS Assay to Find Inhibitors of T. brucei phosphofructokinase. ATP-dependent 6-phosphofructokinase (Trypanosoma brucei brucei), O15648. T. brucei PFK, ADP-Glo luminescence. 330,000 compounds, 0.17% hits. AID 485367, 2010. Potency, µM (titrated, usually from 57.5 µM), for inactives: top-dose activity, negative = inhibition, usual class: inhibitors;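 further: 0% = uninhibited 1x PFK enzyme wells and -100% = no-enzyme wells; nearly all actives have a fitted effect of over 60% in size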
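1.25 nM PFK with 0.5 mM F6P and 0.1 mM ATP in 0.1 M TEA pH 8.0, 5 mM MgCl2, incubated 45 min at room temperature; ADP measured by ADP-Glo luminescence; compounds titrated up to 57 uM.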
KAT2A inh = qHTS Assay for Inhibitors of GCN5L2; Histone acetyltransferase KAT2A (Homo sapiens), Q92830; 390,000 compounds, 0.21% hits; GCN5L2 HAT assay, ThioGlo1 CoA-SH fluorescence; AID 504327, 2011; Potency, µM (series often up to 58.9 µM), for inactives: at the top dose activity change, negative = inhibition, most hits filed as inhibitors; further: on the % scale 0 is the no-effect control and ±100 the full control effect
Target sequence (Q92830 whole entry, looked up): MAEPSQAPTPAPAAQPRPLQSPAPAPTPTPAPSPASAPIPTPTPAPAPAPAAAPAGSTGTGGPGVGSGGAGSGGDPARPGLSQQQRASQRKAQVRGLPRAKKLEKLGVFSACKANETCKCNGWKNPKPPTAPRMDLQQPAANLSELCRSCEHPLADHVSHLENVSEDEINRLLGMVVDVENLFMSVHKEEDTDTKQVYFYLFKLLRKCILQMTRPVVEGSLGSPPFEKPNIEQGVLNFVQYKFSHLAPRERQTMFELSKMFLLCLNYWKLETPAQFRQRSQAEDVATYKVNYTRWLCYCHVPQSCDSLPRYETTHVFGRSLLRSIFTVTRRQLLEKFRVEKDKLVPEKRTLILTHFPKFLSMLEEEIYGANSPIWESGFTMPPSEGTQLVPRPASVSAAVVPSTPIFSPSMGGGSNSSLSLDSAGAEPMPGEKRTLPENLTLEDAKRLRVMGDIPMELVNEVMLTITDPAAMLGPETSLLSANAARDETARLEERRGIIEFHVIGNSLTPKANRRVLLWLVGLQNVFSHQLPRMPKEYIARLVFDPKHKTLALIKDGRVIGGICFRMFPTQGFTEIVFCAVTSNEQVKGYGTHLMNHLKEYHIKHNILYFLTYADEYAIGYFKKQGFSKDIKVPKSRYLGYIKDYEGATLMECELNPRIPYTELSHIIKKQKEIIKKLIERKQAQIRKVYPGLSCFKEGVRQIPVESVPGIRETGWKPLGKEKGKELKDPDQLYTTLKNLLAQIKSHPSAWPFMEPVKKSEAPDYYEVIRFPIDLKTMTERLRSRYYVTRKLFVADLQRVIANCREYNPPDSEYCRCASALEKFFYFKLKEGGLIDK
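ThioGlo1-coupled HAT assay: 20nM GCN5L2, 70uM acetyl-CoA, 75uM H3(1-25) peptide, pH 7.5. Fluorescence read at 340/540nm at start and after 20 min at room temperature.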
p53 reactivator = qHTS assay for re-activators of p53 using a Luc reporter. Potency, µM (doses to about 92.2 µM), for inactives: at the highest dose activity change, positive = activation, most hits filed as activators. H1299 p53-A138V BP100-luciferase reporter, luminescence, 24 h. 320,000 compounds, 0.063% hits; further: % of control where 0% means no effect; nearly all actives have a fitted effect of over 45% in size
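p53-null H1299 cells stably carrying temperature-sensitive p53-A138V and a BP100-luciferase reporter were pinned with compounds (4-point, 1:5 series) and held 24 hrs at 37 deg C. Luminescence was read 10 min after detection reagent.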
A-T KAP1 phos = qHTS Assay for Identifying a Potential Treatment of Ataxia-Telangiectasia. F2112 A-T fibroblasts, KAP-1 phosphorylation AlphaLISA; neocarzinostatin DNA damage 30 min before lysis. Potency, µM (highest dose often 57.5 µM), inactives show top-dose activation, usual class: activators. 320,000 compounds, 0.19% hits. AID 485349, 2010; further: % of control where 0% means no effect; nearly all actives have a fitted effect of over 45% in size
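ATM-like activity read as KAP-1 phosphorylation via AlphaLISA donor/acceptor antibody pairs after lysis and 6 hr at 25C. Cells were ATM-null patient fibroblasts (F2112, hTERT), dosed 60 min, then exposed to the DSB inducer NCS for 30 min.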
ASM inhibitor = Inhibitors of Secretory Acid Sphingomyelinase (S-ASM): qHTS; Potency, µM (top dose mostly 57.5 µM), for inactives: at the top dose activity change, negative = inhibition, most hits filed as inhibitors; placental ASM, HMU-PC fluorogenic substrate, 60 min; 340,000 compounds, 0.006% hits; Sphingomyelin phosphodiesterase (Homo sapiens), P17405
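Fluorescence read-out (Ex 386 nm, Em 447 nm) after stopping the reaction at pH 10. Enzyme: ASM from human placenta; substrate HMU-PC0, 9 uM final; 60 min, 37 °C. Compound preincubation 10 min, ambient temperature.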
* marks the source's active call; other numbers are inactive results; u = inconclusive; x = not tested or not shown; [ ] = remark or other dose. Unless noted, the call rests on the fitted dose curve; in most records, active means well fitted curve in the direction sought with a large enough effect; inconclusive means small, poorly fitted or top-dose-only effect, or another doubt; inactive means no such curve, though single readings can be large; an effect the other way counts as inactive or inconclusive. Potency means the concentration at half of the fitted maximal effect.

SMILES	ERG-DNA inh	Tb PFK block	KAT2A inh	p53 reactivator	A-T KAP1 phos	ASM inhibitor
Cc1ccc(/C=C/C(=O)c2ccc(O)cc2)cc1	-0.8%	-1.5%	-2.9%	11.2µM*	1.9%	-2.8%
COc1ccc(Br)cc1CNCc1c(C(=O)O)c(C)n(Cc2ccccc2C)c1C	-2.8%	x	-3.3%	x	x	x
O=C(Nc1ccc(Cl)cc1)c1cc(S(=O)(=O)N2CCc3ccccc32)ccc1F	-0.6%	x	-4.4%	x	x	x
CCOC(=O)c1cn(-c2nc(-c3ccc(Cl)c(Cl)c3)cs2)c2c(F)c(N3CCOCC3)c(F)cc2c1=O	u	-3.3%	2.51µM*	-1.5%	0.7%	-2.0%
O=C1NC(=Nc2ccc(F)cc2)CS1	18.9%	-2.8%	-10.7%	-0.8%	1.3%	1.8%
COC(=O)c1ccc2[nH]c(C)cc(=O)c2c1	0.8%	-1.6%	-10.0%	-3.0%	-3.1%	9.4%
C=Cc1c(C)c2cc3[nH]c(cc4nc(cc5nc(cc1[nH]2)C(C)=C5CCC(=O)O)C(CCC(=O)O)=C4C)c(C)c3C=C	3.1%	u	-13.6%	-2.3%	31.6µM*	-12.2%
COC(=O)c1ccc(NC(=O)CC2C(=O)N(c3cccc(OC)c3)C(=O)N2C(C)C)cc1 (stereo unspecified)	-10.5%	x	1.9%	x	x	x
Cc1nn2c(=O)cc(COC(=O)c3cccc(NC(=O)c4ccc(F)cc4)c3)nc2s1	2.5%	x	-9.8%	x	x	x
CN(C)[C@H]1C(=O)C(C(=O)NCN2CCCC2)=C(O)[C@]2(O)C(=O)C3=C(O)c4c(O)cccc4[C@](C)(O)[C@H]3C[C@H]12	x	x	1.78µM*	x	x	x
Cc1ccc(C(=O)/C=C/c2ccc(F)cc2)o1	9.7%	0.1%	-5.4%	44.7µM*	12.7%	0.1%
Cc1ccc(C(=O)NC2CCCCC2)cc1	x	-1.7%	-9.1%	26.0%	6.6%	4.1%
Cc1ccc(NC(=O)[C@@H](c2ccccc2)N2Cc3ccccc3C2=O)cc1	-0.7%	x	-11.5%	x	x	x
O=C(NCCCN1CCN(c2ccc(F)cc2)CC1)c1ccc2nc(Cc3ccccc3)oc2c1	-0.9%	x	-5.5%	x	x	x
O=C(CN(Cc1ccccc1)S(=O)(=O)c1ccc(F)cc1)NCCC1=CCCCC1	-0.3%	8.5%	0.794µM*	3.9%	3.8%	-2.1%
Oc1ccc(Cl)cc1C1=NNC(c2ccc(Cl)cc2)C1 (stereo unspecified)	3.2%	3.6%	2.3%	28.2µM*	-3.2%	-0.4%
C=C1N[C@]2(C(=O)COC(C)=O)[C@@H](C[C@H]3[C@@H]4CCC5=CC(=O)C=C[C@]5(C)[C@H]4[C@@H](O)C[C@@]32C)O1	x	x	0.4%	x	x	x
CC(C)(C)NC(=O)c1cnn(-c2ccccc2)c1C1CCN(C(=O)OC(C)(C)C)CC1	-6.5%	x	16.5%	x	x	x
CCOC(=O)c1ccc(NC(=O)c2cc3cc(C)ccc3n2C)cc1	-1.6%	x	-1.3%	x	x	x
CCCCCCCCCCCCCCCCOC[C@H](COP(=O)([O-])OCC[N+](C)(C)C)OC(=O)CCCCCCCC(=O)O	x	x	15.8µM*	x	x	x
COc1ccc(CCNc2oc(COc3ccccc3F)nc2C#N)cc1	0.8%	-3.5%	2.1%	12.4%	-0.6%	-14.6%
NC(=O)OC[C@H](O)COc1ccc(Cl)cc1	x	x	14.1µM*	x	x	x
COC(=O)[C@]1(C)N[C@H](CN(C)C(=O)Nc2ccccc2)[C@@H]2C(=O)N(C)C(=O)[C@@H]21	11.4%	-5.7%	0.2%	-6.5%	4.8%	6.9%
COc1ccccc1CNC(=O)Cc1c(C)c2cc3c(C)coc3c(C)c2oc1=O	9.1%	x	-12.3%	x	x	x
CCCc1cc(=O)oc2c3c(c(Cl)cc12)OCN(CCCO)C3	x	-8.8%	12.6µM*	5.0%	33.2%	x
SMILES	ERG-DNA inh	Tb PFK block	KAT2A inh	p53 reactivator	A-T KAP1 phos	ASM inhibitor
COc1ccccc1CNC(=O)C1CCN(Cc2cc3ccccc3n2Cc2cccc(C)c2)CC1	3.6%	x	-9.2%	x	x	x
COC(=O)N1C(=O)[C@](CC(C)C)(c2ccccc2)N1C(=O)OC	-0.4%	-1.0%	-0.5%	x	16.7%	0.9%
COc1ccccc1OC[C@H](O)COC(N)=O	x	x	13.0%[21.4 µM]	x	x	x
Nc1nc(-c2nn(Cc3ccccc3F)c3ncccc23)ncc1C1CC1	x	x	2.6%	x	x	x
C=C1c2cccc(O)c2C(O)=C2C(=O)[C@]3(O)C(O)=C(C(N)=O)C(=O)[C@@H](N(C)C)[C@@H]3[C@@H](O)[C@H]12	3.6%	-19.0%	-11.7%	-1.4%	-4.4%	4.3%
CC(=O)N(/N=C/c1ccc([N+](=O)[O-])o1)c1nc2ccccc2c(=O)n1-c1ccccc1	-22.3%	1.7%	-2.2%	1.9%	12.6µM*	0.6%
COc1ccc(-c2cc3ccc(O)c(CN4CCN(CCO)CC4)c3oc2=O)cc1OC	3.8%	x	17.8µM*	x	x	x
CCn1nnnc1SCC(=O)Nc1ccc2c(c1)OCCO2	-6.9%	0.4%	1.7%	10µM*	-3.6%	3.1%
CCOC(=O)c1c(C)n(C)c2ccc(OC(=O)c3ccc([N+](=O)[O-])cc3)cc12	7.7%	-4.9%	8.91µM*	16.6%	-0.2%	-6.5%
O=C(O)C[C@@H]1C(=O)O[C@@H]2C(COC(=O)c3cc(O)c(O)c(O)c3)O[C@@H](OC(=O)c3cc(O)c(O)c(O)c3)[C@@H](OC(=O)c3cc(O)c(O)c4c3[C@H]1[C@H](O)C(=O)O4)[C@H]2OC(=O)c1cc(O)c(O)c(O)c1 (stereo partly specified)	x	1.51µM*	-24.5%	1.6%	6.5%	x
COC(=O)C(NS(=O)(=O)c1ccc(C)cc1)c1ccccc1 (stereo unspecified)	11.4%	1.3%	-3.4%	1.7%	9.4%	9.7%
COC(=O)N1C(=O)[C@@](c2ccccc2)(C2CCCC2)N1C(=O)OC	-1.6%	-9.2%	0.8%	-7.9%	25.1µM*	3.8%
O=C(NCc1ccc(F)cc1)c1cc(Sc2ccc(F)cc2F)nc2ccccc12	0.4%	x	-8.2%	x	x	x
